Data published in ChEMBL document CHEMBL4513216, “Probing the Open Global Health Chemical Diversity Library for Multistage-Active Starting Points for Next-Generation Antimalarials” (ACS Infect Dis, 2020).
The campaign covered roughly 69,000 compounds. About 8,600 (12%) showed an effect of 50% or more. For the sample, strong results were picked, then their nearest neighbours and some compounds at random.

Test system: Plasmodium berghei
Assay: Screen against P. berghei liver stage (PbLuc), transformed with Luciferase, at 10uM
Format: functional, HepG2
Conditions: tested at 10 uM

| Structure (SMILES) | INHIBITION [%] |
| --- | --- |
| O=S(=O)(C1CC1)N1CCC2(CCCN(c3ncccn3)C2)C1 (stereo not drawn) | 19.6 |
| Cc1ccc(N2CCCC(NCC(=O)NC(C3CC3)C3CC3)C2)nn1 (stereo not drawn) | -6.44 |
| Cc1ncc2c(c1CNC(=O)C1(C)CC1)CCNC2 | 14.6 |
| CCc1nc2ccccc2c(=O)n1CC1(O)CCN(C(=O)COC)CC1 | 7.52 |
| CN(C)CCOCc1nnc2n1CCN(Cc1ccc(F)cc1)CC2 | 69.8 |
| Cc1[nH]ccc1C(=O)N1CCOCC12CCCC2 | 19.3 |
| COc1ccc(NC2(C(=O)N3CCn4cncc4C3)CCCC2)cc1 | 18.5 |
| Cc1nc(C2(O)CCCNCC2)sc1CCOc1ccccc1F (stereo not drawn) | 0.301 |
| CN1Cc2cnn(CC3CCCC3)c2C(COCC2CC2)C1 (stereo not drawn) | 26.3 |
| CC(c1nc(-c2ccccc2)no1)N1CCc2c(ncn2C2CC2)C1 (stereo not drawn) | 78.3 |
| O=C1COC2(CCN(CC3CC3)CC2)CN1c1ccsc1 | 78.8 |
| CCCc1[nH]n(C)c(=N)c1-c1ccc2c(c1)OCO2 | 27.6 |
| Cc1nnc(CN(C)C2CCN(c3cccc(-c4cscn4)c3)CC2)o1 | 23.5 |
| CCN1CCN(C(=O)c2cc(-c3cccs3)cs2)CC1 | -15.5 |
| CCNc1cc2c(nn1)CCN(C(=O)c1cccc3c1OCCO3)C2 | 3.81 |
| COc1cc(N2CCC3(CC2)CC(N2CCOCC2)C3)ncn1 | 0.112 |
| CN(C)Cc1cc(=O)n2c(n1)CN(Cc1ccco1)CCC2 | 26.5 |
| Cc1noc(C)c1S(=O)(=O)N1CCc2nc(C3CCNCC3)ncc2C1 | 34 |
| COc1ccccc1C1(NCc2c(C)nc3c(C)cccn23)CCCC1 | 49 |
| COc1ccccc1OCCN1CCC(N2CCNC2=O)CC1 | 36.4 |
| CCc1cc(N(C)CCCO)n2nccc2n1 | 19.4 |
| CCc1cc(O)nc(C2CCCN2C(=O)COC)n1 (stereo not drawn) | 30.8 |

| Structure (SMILES) | INHIBITION [%] |
| --- | --- |
| O=C(CC1CCCC1)N1CCC(c2nnc(-c3ccccn3)o2)CC1 | -18.1 |
| c1cc(CN2CCCC3(COCCN(Cc4c[nH]nn4)C3)C2)cs1 (stereo not drawn) | -4.88 |
| CCC[C@H]1CN(S(=O)(=O)c2ccccc2)C[C@@H]1N | -2.34 |
| Cc1cc(C)c(CNC(=O)C(C)Oc2cccc(C#N)c2)c(=O)[nH]1 (stereo not drawn) | 36.4 |
| Cc1ncsc1CCN(C)Cc1ccc(Br)o1 | 47.1 |
| CN1CCCN(c2ccc(F)cc2CNC(=O)c2cccnc2)CC1 | -12.2 |
| CN1CCNC(Cc2ccc(-c3cccs3)cc2)C1=O (stereo not drawn) | -52.6 |
| CCC(=O)c1ccccc1NN1c2ccccc2C(=O)C1(C)OC (stereo not drawn) | 17.6 |
| Cc1cccc(NC2CCN(C(=O)Nc3cc(C)on3)CC2)n1 | 37.2 |
| CCN(CC)c1ncnc2c1CCN(c1ccc(C)nn1)CC2 | 52.1 |
| CSc1nc2ncc3c(=O)n(C)ccc3n2n1 | -3.73 |
| CS(=O)(=O)CCn1ccc(NC(=O)Cc2ccccc2F)n1 | 21.2 |
| CC(C)c1nc(C(=O)N2CCOCC2CC(=O)c2ccco2)c[nH]1 (stereo not drawn) | 9.48 |
| O=C(c1cc(F)ccc1F)C1CCN(C(=O)c2cnccn2)CC1 | 3.73 |
| CC(C)c1noc(CCNC(=O)N2CCSC(C(C)C)C2)n1 (stereo not drawn) | 37.9 |
| O=C(C[C@@H]1COC[C@H]2CN(C(=O)c3cccnc3)C[C@@H]12)N1CCCC1 | -19.5 |
| Cn1cnnc1C1CCCN(C(=O)COCc2ccccc2)C1 (stereo not drawn) | 45.7 |
| OCc1nnc2n1CCN(c1cnccn1)C2 | 28.5 |
| COc1nn(C)c2c1CCCN(S(=O)(=O)c1cccc(C)c1)C2 | 80.2 |
| Cc1nsc(N2CCCN(C(=O)CCc3ccsc3)CC2)n1 | 15.7 |
| CCc1cnc(CNC(=O)NC2CCN(C3CCCC3)CC2)s1 | -104 |
| CN(Cc1ccco1)[C@@H]1CN(CC2CCOCC2)[C@@H]2CCCO[C@H]12 | 33.4 |

| Structure (SMILES) | INHIBITION [%] |
| --- | --- |
| Cc1ccccc1CC1(CO)CCCN(c2ncccc2C#N)C1 (stereo not drawn) | 56.8 |
| Cc1ccccc1CSc1nc(N)cc(N2CCCC(O)C2)n1 (stereo not drawn) | 15.2 |
| Cc1[nH]c2c(C)cccc2c1CC(=O)N(C)CCN(C)C | 34.15 |
| CNC(=O)c1cccc(CCNC(=O)N2CCc3ccccc3C2)c1 | 3.73 |
| Cc1cccc(CNC2CC3(CCN(CCO)CC3)c3ccccc32)n1 (stereo not drawn) | 52.1 |
| CCN(Cc1ccncc1)C(=O)c1cc(C)c(C)c(S(N)(=O)=O)c1 | 52.8 |
| Cc1cccc(OCCC(=O)N2CCCN(C(N)=O)CC2)c1C | 15.5 |
| CC1(C(=O)N2CCN(c3cnccn3)CC2)CNCCO1 (stereo not drawn) | 36.5 |
| Cc1nn(C)c(C)c1-c1ccnc(N(C)Cc2noc(C(C)C)n2)n1 | 4.35 |
| CC(C)N1CCCCC1c1cc(CO)[nH]n1 (stereo not drawn) | -8.24 |
| Cc1cc(CN2CC[C@H]3C[C@H](c4nccs4)O[C@@H]3C2)no1 | 25 |
| COc1ccc(CNC(=O)c2ccc(=O)n(C)c2)cc1C | 11.8 |
| CCSc1ncc(CN2CCN(c3ncc(C)c(N)n3)CC2)cn1 | -37.7 |
| CN(Cc1nccs1)c1nc(-c2ccccn2)nc2c1CCNCC2 | 13.7 |
| CNc1cc(N2CCCC2CNCc2ccc(Cl)o2)ncn1 (stereo not drawn) | 56.9 |
| Cc1nn(C)c(N(C)C)c1CNCc1ccnc(N2CCCC2)c1 | -44.3 |
| CC(C)N(C)CC(=O)Nc1ccc(-n2ccc(C(N)=O)n2)cc1 | 49.3 |
| COC(=O)C(C)(C)NC(=O)c1cc(COc2ccccc2OC)[nH]n1 | -3 |
| CCNc1ccnc(CN2CCCC2C(=O)Nc2nccs2)c1 (stereo not drawn) | 85.1 |
| Nc1cnc(-c2cccc3c2CCNC3)cn1 | -0.178 |
| COc1c(CNC2CCCOc3ccc(F)cc32)c(C(C)C)nn1C (stereo not drawn) | 0.914 |
| Cc1cccnc1NC(=O)C1(n2cnnn2)CCCCC1 | 49.5 |

| Structure (SMILES) | INHIBITION [%] |
| --- | --- |
| Cc1nc(CN2CCCN(C(=O)c3ccn(C)c(=O)c3)CC2)cs1 | -12.2 |
| CC(C)N1Cc2c(C(=O)N3CCOCC3)nn(C)c2C1 | 6.82 |
| Cc1nc(C)n(CC2CCCCN2Cc2nc(-c3ccco3)no2)n1 (stereo not drawn) | -12.915 |
| CN1CCN(Cc2ccncc2)C(=O)C12CCN(Cc1ccsc1)CC2 | 1.34 |
| O=C(NCc1ccccc1)N1C[C@@H]2C[C@H](C(=O)N3CCCC3)[C@H](C1)O2 | 15.3 |
| CCC(=O)N1CCc2nc3cc(OC)c(OC)cc3c(=O)n2CC1 | 59.1 |
| COc1ccc(CN2CCn3c(CO)nnc3C2)cc1CN1CCCC1 | 44.8 |
| Cc1cccc2sc(NC(=O)CN3CCCC(O)(CO)C3)nc12 (stereo not drawn) | 74.5 |
| CCc1nnc(Nc2cccc(C3CCN(CCO)CC3)n2)s1 | 55.7 |
| C=C(C)CN1CCCC(CNS(C)(=O)=O)C1 (stereo not drawn) | 12 |
| CN(C)S(=O)(=O)N1CCCC(c2ccncn2)C1 (stereo not drawn) | 25.6 |
| Cc1n[nH]c(C)c1C1COCCN1C(=O)Cc1cccc(F)c1 (stereo not drawn) | 16.8 |
| CS(=O)(=O)CCN1CCSCC1c1ccc(Cl)cc1 (stereo not drawn) | 59.7 |
| COc1ccc(Oc2nccc3occc23)cc1CN1CCCC1 | -4.23 |
| Cc1cccc(C(=O)N2CCN(S(C)(=O)=O)[C@@H](C)C2)c1Cl | 22.6 |
| O=C(NCCN1CCOCC1)c1cc(COc2ccccc2F)[nH]n1 | 63.7 |
| Cc1ccsc1CNCC1CCCN1c1cccnn1 (stereo not drawn) | -36.25 |
| Cc1cc(C)cc(OCCC(=O)N2CCOCC2c2ncon2)c1 (stereo not drawn) | 50.4 |
| CN(Cc1cccs1)C(=O)CN1CCCC(Cn2cncn2)C1 (stereo not drawn) | -4.16 |
| CCCc1noc(CN2CCCC2c2c(C)nn(C)c2OC)n1 (stereo not drawn) | 42.9 |
| Cc1ccc(CN(C(=O)NCC2CCS(=O)(=O)C2)C2CC2)o1 (stereo not drawn) | -39.2 |
| COc1cc(CNC(c2ccccc2)c2nccn2C)cc(OC)c1 (stereo not drawn) | -76.15 |

| Structure (SMILES) | INHIBITION [%] |
| --- | --- |
| COc1c(CNCCC(=O)NC2CCCC2)c(C(C)C)nn1C | 21 |
| O=C(c1ccnnc1)N1CC[C@]2(C[C@H](Oc3ncccc3F)CO2)C1 | -29.3 |
| COc1ccc(OC)c(C2CCN(C(=O)C3CCOCC3)C2)c1 (stereo not drawn) | 50.1 |
| O=C(c1ccn(-c2ccc(F)cc2)n1)N1CCCC(n2ccnc2)C1 (stereo not drawn) | -17 |
| Cc1nc(CCNC(Cc2ccncc2)C(F)(F)F)cs1 (stereo not drawn) | 59.3 |
| O=C(c1ccccc1F)N1CCCn2c(CN3CCCCC3)nnc2C1 | 18.3 |
| Fc1cnc(N2CCOCC3(CCCN(c4cnccn4)C3)C2)nc1 (stereo not drawn) | -13.7 |
| CC(O)(CCc1ccccc1)CNC(=O)c1ccc(F)cc1 (stereo not drawn) | 26.8 |
| CN(CC1(CO)CCC1)c1nc2c(c(=O)[nH]1)Cc1ccccc1OC2 | 57.8 |
| Cc1nn(C)c(N(C)C)c1CNCc1ccc(OCCN(C)C)cc1 | 27.6 |
| Cc1nc(CN2CCCC(NCc3ccc4ccccc4c3)C2)no1 (stereo not drawn) | 41.5 |
| COc1cc(N2C[C@@H]3COC[C@]3(C(=O)NC3CC(F)(F)C3)C2)ncn1 | 31.4 |
| CCC[C@@H]1CN(Cc2ccccc2-c2ccco2)C[C@H]1NC(C)=O | -20 |
| O=c1oc(-c2cccs2)nn1CC(O)c1ccc(F)cc1 (stereo not drawn) | -23.5 |
| O=C(O)CC1COCCN1Cc1ccccc1OCCc1ccccc1 (stereo not drawn) | 1.95 |
| COCCN1C(=O)C[C@H]2[C@H]1CCN2Cc1ccccc1 | 54.4 |
| CCc1cc(C(=O)N2CCC(O)(Cn3ccc4ccncc43)CC2)no1 | -0.902 |
| Cn1nc(C2CCNC2)c2c(C(=O)NC3CC3)cc(C3CC3)nc21 (stereo not drawn) | 45.8 |
| Nc1cc2c(nn1)CCN(C(=O)C1CCc3ccccc31)C2 (stereo not drawn) | 17.4 |
| Cc1nnc(C2CCN(C(=O)c3ccc4nccnc4c3)CC2)s1 | 51.3 |
